Screens (PubChem BioAssay)
This is a sample that favours compounds with a hit; in the whole collection about 2.4% have one here.
D2 ag-1: HTS Assay for Allosteric Agonists of the Human D2 Dopamine Receptor: Primary Screen for Agonists; D(2) dopamine receptor (Homo sapiens), P14416; HEK293 T-REx D2 cells, calcium flux agonist mode; activation, % at 2 µM; 0.53% of 340,000 active; AID 485358, 2010;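 active means activation over 3 SD above normal in the single-dose calcium agonist read, cut at about 30% in these data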; further: 0% is about no effect
Target sequence (P14416 whole entry, looked up): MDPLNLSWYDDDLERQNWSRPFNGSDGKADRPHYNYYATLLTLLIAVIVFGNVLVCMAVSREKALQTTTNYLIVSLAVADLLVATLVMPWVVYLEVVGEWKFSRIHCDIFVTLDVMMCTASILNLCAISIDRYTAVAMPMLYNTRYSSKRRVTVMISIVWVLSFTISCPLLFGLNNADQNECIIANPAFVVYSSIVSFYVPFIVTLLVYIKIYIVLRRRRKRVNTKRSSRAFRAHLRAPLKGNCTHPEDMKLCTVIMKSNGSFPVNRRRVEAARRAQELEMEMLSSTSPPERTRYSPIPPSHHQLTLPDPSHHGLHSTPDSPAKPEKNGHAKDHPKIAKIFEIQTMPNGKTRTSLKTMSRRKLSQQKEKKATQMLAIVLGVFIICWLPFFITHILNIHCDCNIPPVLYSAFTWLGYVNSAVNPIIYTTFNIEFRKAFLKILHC
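Tetracycline-induced HEK293 Trex cells with D2 receptor force-coupled to calcium signaling, plated overnight at 30 C and loaded with no-wash calcium dye. Calcium flux read kinetically for 180 s after compound addition; responses flag agonists.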
D2 PAM-1: HTS Assay for Positive Allosteric Modulators of the Human D2 Dopamine Receptor: Primary Screen for Potentiators; 0.34% of 340,000 active; D(2) dopamine receptor (Homo sapiens), P14416; potentiation, % at 10 µM; AID 485347, 2010; HEK293 T-REx D2, calcium flux, EC20 dopamine potentiation;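 active means potentiation over 3 SD above the plate norm, cut at about 30% in these data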; further: 0% is about no effect
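Potentiation of an EC20 dopamine calcium response is measured in a force-coupled, tetracycline-inducible Hek293 Trex D2 line. Compound-only kinetic reads over 180 s flag agonists before dopamine addition.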
D2 ag-2: Beta-Arrestin HTS for Positive Allosteric Modulators of the Human D2 Dopamine Receptor: Agonists | D(2) dopamine receptor (Homo sapiens), P14416 | DiscoveRx PathHunter D2 beta-arrestin, luminescence, 90 min; 100% = 57 uM dopamine signal | activation, % (test concentration not listed) | 0.084% of 360,000 active | AID 624465, 2012; in the data active means activation above about 40%; inconclusive means between about 15% and that limit
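DiscoveRx PathHunter D2 beta-arrestin cells (2,100/well) attached overnight, then compound-stimulated 90 min at 37 C in HBSS/10 mM HEPES/0.1% Tween-20 buffer; beta-galactosidase complementation read by luminescence after 1 h at ambient temperature. Dopamine 57 uM final (EC100) as control.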
D2 antagonist: HTS Assay for Allosteric Antagonists of the Human D2 Dopamine Receptor: Primary Screen for Antagonists | D(2) dopamine receptor (Homo sapiens), P14416 | HEK293 TREx D2 cells, calcium flux, dopamine EC80 | inhibition, % at 10 µM | 2% of 340,000 active | AID 485344, 2010; in the data active means inhibition above about 30%; inactive means below that, where a call was filed; further: 0% is about no effect
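Measurement of antagonist activity uses fluorescent calcium dye in inducible HEK293 T-REx D2 cells: 10 s baseline, compound addition with 180 s read, EC80 dopamine addition with a further 180 s read.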
D2 PAM-2: Beta-Arrestin HTS for Positive Allosteric Modulators of the Human D2 Dopamine Receptor: Potentiators. D(2) dopamine receptor (Homo sapiens), P14416. DiscoveRx D2 beta-arrestin cells, luminescence, 90 min; 100% = 57 uM dopamine signal. potentiation, % (concentration not given with the values). 0.23% of 360,000 active; in the data active means potentiation above about 50%; inconclusive means mostly about 30% to 49%
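D2 cells co-treated with compound plus 50 nM dopamine (EC20) for 90 min at 37 deg C to detect potentiation. Beta-arrestin recruitment was read as enzyme-fragment luminescence after 1 h at ambient temperature. Full response was set by 57 uM dopamine.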
* marks the source's active call; other numbers are inactive results; ? = inconclusive; nt = no result given.

SMILES	D2 ag-1	D2 PAM-1	D2 ag-2	D2 antagonist	D2 PAM-2
Cc1ccc(CN(C(=O)COc2ccccc2[N+](=O)[O-])c2ccccn2)cc1	nt	-27.2	nt	nt	nt
Cc1cccc(N2CCN(C(=O)CNC(=O)c3ccccc3)CC2)c1C	-1.2	12.8	0.2	33.1*	-6.0
c1ccc(-c2noc(CN3CCN(c4ccccc4)CC3)n2)cc1	nt	nt	3.4	nt	-2.9
CCCCCN1CC(O)=C(c2nc3ccccc3[nH]2)C1=N	2.3	-1.5	-7.8	38.9*	-6.5
CCCCCOC(=O)Cn1c(=O)c2c(nc(N3CCOCC3)n2C)n(C)c1=O	-0.2	1.2	-2.8	9.5	-9.4
Cc1ccc2nc(CN3CCN(C(=O)Nc4ccc(C)c(F)c4)CC3)oc2c1	nt	-9.7	nt	nt	nt
COc1ccc(-c2noc(-c3ccccc3C(=O)NCc3ccco3)n2)cc1OC	-0.2	32.2*	-2.0	-4.8	-12.7
COc1ccc(C2C=C(c3cccc(OC)c3)Nc3c(C(=O)Nc4ccccc4)cnn32)cc1 (configuration not stated)	-0.3	-9.0	nt	nt	nt
CC1(c2ccc3noc(-c4ccc(F)cc4)c3c2)OCCO1	0.8	-6.2	?	-7.9	60.5*
Cc1cc2ccc(C)c(C)c2nc1SCC(=O)c1cccs1	1.7	-7.5	-2.6	60.4*	-7.5
CSc1ccc(/C=N\Nc2nncn2N)cc1	-0.3	1.9	43.4*	3.7	-3.3
COc1cc2c(cc1OC)CN(C(=O)CSc1nc(C)cc(C)c1C#N)CC2	0.1	34.5*	-3.4	11.7	-11.1
COc1ccc(C(CNC(=O)C(CCSC)NC(=O)c2ccccc2Cl)N2CCCCC2)cc1 (configuration not stated)	0.8	-5.0	-3.3	40.7*	-16.9
CSc1cccc(NC(=O)CC(c2cccs2)N2Cc3ccccc3C2=O)c1 (configuration not stated)	nt	8.2	nt	nt	nt
CS(=O)(=O)c1nc(-c2ccc(Br)cc2)cc(-c2ccccc2)c1C#N	0.8	-2.9	-2.5	41.0*	0.5
COc1ccc(C(CNC(=O)C(C)(C)Oc2ccc(Cl)cc2)N2CCCC2)cc1 (configuration not stated)	0.5	-24.2	-0.7	97.3*	-36.9
COc1ccc(-c2cnc(C(N)=O)c(=O)[nH]2)cc1	nt	nt	-4.1	nt	-8.9
CCOC(=O)CC1C(=O)NCCN1c1nc2ccc(C)cn2c(=O)c1/C=C1\SC(=S)N(C(C)CC)C1=O (configuration not stated)	72.7*	-5.9	nt	31.8*	nt
Fc1ccc(-n2cc(CNCCc3ccccn3)c(-c3ccccc3Cl)n2)cc1	-3.0	-31.1	4.2	79.0*	-16.0
CCc1ccc(OCC(=O)NCC(c2ccc(Cl)cc2)N2CCOCC2)cc1 (configuration not stated)	-2.0	8.5	nt	nt	nt
CC(NC(=O)COC(=O)CSCc1ccccc1)c1ccccc1 (configuration not stated)	-1.2	2.8	0.1	1.5	-34.7
OCc1nc2ccccc2n1CC(O)Cn1ccc2ccccc21 (configuration not stated)	-2.2	31.7*	-11.5	-16.5	2.0
O=C(c1ccc2c(c1)N(Cc1ccc(Cl)cc1)C(=O)c1ccccc1S2(=O)=O)N1CCOCC1	1.0	-2.0	nt	nt	nt
CC(=O)N1CCc2cc(S(=O)(=O)C(C)CC(=O)Nc3ccc(Br)c(C)c3)ccc21 (configuration not stated)	-1.8	4.6	nt	nt	nt
O=C(O)c1ccccc1-c1ccc(/C=C/c2cc(C(F)(F)F)[nH]c(=O)n2)o1	45.2*	2.3	-2.6	16.0	-0.3
COc1ccc(N2C(=O)C(Cl)=C(N3CCN(Cc4ccccc4)CC3)C2=O)cc1	nt	nt	-2.3	nt	0.7
O=C(c1cccc([N+](=O)[O-])c1)N1c2nc(-c3ccco3)nn2C2(CCCCC2)[C@@H]2CCCC[C@@H]21	0.1	18.1	nt	nt	nt
COc1ccc(S(=O)(=O)N(C)C)cc1NC(=O)CSC(C)C(=O)Nc1cc(C)on1 (configuration not stated)	0.4	-27.2	-1.7	72.4*	-15.3
